# Measured values from PubChem BioAssay (EPA / NIEHS).
# Calls of active or inactive are those of the source. How the source made its calls: active means hit-call score of the fitted dose curve at least 0.9, where 1 is the maximum; inactive means score below 0.9.
# Columns and labels:
# Settings in all cases: mRNA level, 48 h; actives raise or lower the signal
# [1] = read-out: Lipase C (LIPC), LIPC (gene 3990); experiment: LTEA_HepaRG_LIPC: Life Technologies and Expression Analysis (LTEA) Assay for Lipase C (LIPC) using HepaRG (AID 2283514)
# In short: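 Read-out is LIPC transcript level by TaqMan qRT-PCR, normalized to three housekeeping genes, after 48 h chemical treatment of human HepaRG liver cells. Curves span eight concentrations topping at 100 uM; activity in either direction scored relative to 0.5% DMSO.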
# [2] = read-out: Lipoprotein lipase (LPL), LPL (gene 4023); experiment: LTEA_HepaRG_LPL: Life Technologies and Expression Analysis (LTEA) Assay for Lipoprotein lipase (LPL) using HepaRG (AID 2283515)
# In short: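 Read-out is LPL transcript level by qRT-PCR, normalized to three housekeeping genes and fitted bidirectionally against the DMSO control. Human HepaRG cells received chemicals for 48 h at up to 100 uM.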
# [3] = read-out: MicroRNA 122 (MIR122), gene 406906; experiment: LTEA_HepaRG_MIR122: Life Technologies and Expression Analysis (LTEA) Assay for MicroRNA 122 (MIR122) using HepaRG (AID 2283516); further: the transcript read is the microRNA miR-122
# In short: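 Differentiated human HepaRG cells in serum-free induction medium exposed 48 h to 8 half-log concentrations from 100 uM in 0.5% DMSO, duplicate. MIR122 quantified by Fluidigm TaqMan qRT-PCR, normalised to ACTB, GAPDH, POLR2A; fold change fitted bidirectionally versus DMSO.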
# [4] = read-out: matrix metalloproteinase-10 (MMP10), MMP10 (gene 4319); experiment: LTEA_HepaRG_MMP10: Life Technologies and Expression Analysis (LTEA) Assay for matrix metalloproteinase-10 (MMP10) using HepaRG (AID 2283517)
# In short: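 Gain or loss of MMP10 mRNA is fitted relative to the 0.5% DMSO vehicle. The human hepatic line HepaRG receives a 48-hour serum-free exposure, in duplicate, with a maximum concentration of 100 uM.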
# MYC, MYC (gene 4609) = experiment: LTEA_HepaRG_MYC: Life Technologies and Expression Analysis (LTEA) Assay for MYC using HepaRG (AID 2283518)
# In short: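 Differentiated human HepaRG cells, plated 48 h then switched to serum-free induction medium, were exposed in duplicate for 48 h to 8-point half-log series up to 100 uM in 0.5% DMSO. MYC mRNA measured by qRT-PCR, normalized to ACTB/GAPDH/POLR2A.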
# [5] = read-out: matrix metalloproteinase-3 (MMP3), MMP3 (gene 4314); experiment: LTEA_HepaRG_MMP3: Life Technologies and Expression Analysis (LTEA) Assay for matrix metalloproteinase-3 (MMP3) using HepaRG (AID 2283519)
# In short: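 HepaRG, human; 48 h dosing, 8 conc. (max 100 uM, half-log), duplicate, 0.5% DMSO. Readout: MMP3 transcript by Fluidigm TaqMan qRT-PCR, ACTB/GAPDH/POLR2A-normalised. Gain or loss fitted vs DMSO.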
# [6] = read-out: Paternally Expressed 10 (PEG10), PEG10 (gene 23089); experiment: LTEA_HepaRG_PEG10: Life Technologies and Expression Analysis (LTEA) Assay for Paternally Expressed 10 (PEG10) using HepaRG (AID 2283520)
# In short: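 Differentiated HepaRG cells exposed 48 h in serum-free induction medium to eight half-log concentrations topping at 100 uM, 0.5% DMSO, in duplicate. PEG10 mRNA quantified by TaqMan qRT-PCR, normalized to ACTB, GAPDH and POLR2A; bidirectional fit versus DMSO.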
# [7] = read-out: Nuclear factor NF-kappa-B p105 subunit (Homo sapiens) (UniProt P19838); experiment: LTEA_HepaRG_NFKB1: Life Technologies and Expression Analysis (LTEA) Assay for Nuclear Factor Kappa B Subunit 1 (NFKB1) using HepaRG (AID 2283521)
# In short: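 NFKB1 transcript was measured by TaqMan qRT-PCR on Fluidigm arrays, normalised to three housekeeping genes and fitted in both directions against 0.5% DMSO. HepaRG cells were dosed in duplicate for 48 h in serum-free induction medium, eight half-log steps from 100 uM.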
# [8] = read-out: Phosphatase and tensin (PTEN), PTEN (gene 5728); experiment: LTEA_HepaRG_PTEN: Life Technologies and Expression Analysis (LTEA) Assay for Phosphatase and tensin (PTEN) using HepaRG (AID 2283523)
# In short: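 Read-out is PTEN transcript level by multiplexed TaqMan qRT-PCR after 48 h chemical treatment of human HepaRG cultures in serum-free induction medium. Concentrations spanned 100 uM downward in half-log steps, 0.5% DMSO throughout; activity fitted in both directions against vehicle.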
# [9] = read-out: Protein phosphatase 2A (PPP2R4), PTPA (gene 5524); experiment: LTEA_HepaRG_PPP2R4: Life Technologies and Expression Analysis (LTEA) Assay for Protein phosphatase 2A (PPP2R4) using HepaRG (AID 2283522)
# In short: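 Differentiated human HepaRG cells in serum-free induction medium were exposed 48 h to 8 concentrations (top 100 µM, half-log steps, duplicate) in 0.5% DMSO. PPP2R4 mRNA was measured by TaqMan qRT-PCR, normalised to ACTB, GAPDH and POLR2A, and fitted bidirectionally versus DMSO.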
# Nuclear factor NF-kappa-B p105 subunit (Homo sapiens), sequence (P19838 whole entry, looked up): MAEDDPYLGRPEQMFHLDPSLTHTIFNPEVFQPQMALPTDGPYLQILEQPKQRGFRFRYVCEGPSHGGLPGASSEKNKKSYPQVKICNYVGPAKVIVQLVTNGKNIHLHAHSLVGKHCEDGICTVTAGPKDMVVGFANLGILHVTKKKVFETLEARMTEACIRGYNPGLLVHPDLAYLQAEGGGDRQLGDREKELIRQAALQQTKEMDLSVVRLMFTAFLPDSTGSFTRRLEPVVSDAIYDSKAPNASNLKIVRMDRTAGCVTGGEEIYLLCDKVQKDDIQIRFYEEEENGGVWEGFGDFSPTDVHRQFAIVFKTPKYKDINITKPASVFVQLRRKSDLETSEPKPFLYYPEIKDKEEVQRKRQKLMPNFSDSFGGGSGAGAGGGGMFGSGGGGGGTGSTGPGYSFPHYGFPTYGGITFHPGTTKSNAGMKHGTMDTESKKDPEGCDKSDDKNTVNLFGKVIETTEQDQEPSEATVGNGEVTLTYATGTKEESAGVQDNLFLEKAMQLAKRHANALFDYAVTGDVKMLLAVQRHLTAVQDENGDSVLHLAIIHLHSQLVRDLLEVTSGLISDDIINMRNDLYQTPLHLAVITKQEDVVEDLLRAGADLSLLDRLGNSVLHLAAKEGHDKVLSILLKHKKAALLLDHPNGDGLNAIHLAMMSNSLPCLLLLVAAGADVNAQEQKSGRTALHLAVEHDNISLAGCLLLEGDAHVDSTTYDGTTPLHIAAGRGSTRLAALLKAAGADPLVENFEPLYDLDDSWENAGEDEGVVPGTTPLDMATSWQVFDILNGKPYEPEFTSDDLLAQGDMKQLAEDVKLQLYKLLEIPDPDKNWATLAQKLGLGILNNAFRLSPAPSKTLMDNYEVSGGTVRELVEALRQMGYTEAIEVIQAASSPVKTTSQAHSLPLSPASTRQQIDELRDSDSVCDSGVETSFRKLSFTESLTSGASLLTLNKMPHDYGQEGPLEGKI
smiles,measurement,setting,value
C/C=C/c1ccc(OC)cc1,outcome,[1],inactive
same,outcome,[2],inactive
same,outcome,[3],inactive
same,outcome,[4],inactive
same,outcome,"MYC, MYC (gene 4609)",inactive
same,outcome,[5],inactive
same,outcome,[6],inactive
same,outcome,[7],inactive
same,outcome,[8],inactive
O=C(N[C@@H](c1ccccc1)[C@@H]1CCCCN1)c1cccc(C(F)(F)F)c1Cl,outcome,[1],inactive
same,AC50,[2],84.7 µM (active)
same,outcome,[3],inactive
same,AC50,[4],35 µM (active)
same,AC50,"MYC, MYC (gene 4609)",50 µM (active)
same,AC50,[5],87.1 µM (active)
same,AC50,[6],50 µM (active)
same,outcome,[7],inactive
same,AC50,[8],75.2 µM (active)
NC=O,outcome,[1],inactive
same,outcome,[2],inactive
same,outcome,[3],inactive
same,outcome,[4],inactive
same,outcome,"MYC, MYC (gene 4609)",inactive
same,outcome,[5],inactive
same,outcome,[6],inactive
same,outcome,[7],inactive
same,outcome,[8],inactive
CCCCCCC(CCCCCCCCCCC(=O)OCC(COC(C)=O)OC(C)=O)OC(C)=O (stereo not drawn),outcome,[1],inactive
same,outcome,[2],inactive
same,outcome,[3],inactive
same,outcome,[4],inactive
same,outcome,"MYC, MYC (gene 4609)",inactive
same,outcome,[5],inactive
same,outcome,[6],inactive
same,outcome,[7],inactive
same,outcome,[8],inactive
Cc1ccc(C(C)(C)C)c(O)c1,outcome,[1],inactive
same,outcome,[2],inactive
same,outcome,[3],inactive
same,outcome,[4],inactive
same,outcome,"MYC, MYC (gene 4609)",inactive
same,outcome,[5],inactive
same,outcome,[6],inactive
same,outcome,[7],inactive
same,outcome,[8],inactive
CCOCCOCCO,outcome,[1],inactive
same,outcome,[2],inactive
same,outcome,[3],inactive
same,outcome,[4],inactive
same,outcome,"MYC, MYC (gene 4609)",inactive
same,outcome,[5],inactive
same,outcome,[6],inactive
same,outcome,[7],inactive
same,outcome,[8],inactive
CC1=C(C)S(=O)(=O)CCS1(=O)=O,AC50,[1],85.8 µM (active)
same,AC50,[2],75.3 µM (active)
same,AC50,[3],75.2 µM (active)
same,outcome,[4],inactive
same,AC50,"MYC, MYC (gene 4609)",72.6 µM (active)
same,outcome,[5],inactive
same,outcome,[6],inactive
same,outcome,[7],inactive
same,outcome,[8],inactive
CCCCC(CC)COP(=O)(OCC(CC)CCCC)OCC(CC)CCCC (stereo not drawn),outcome,[1],inactive
same,outcome,[2],inactive
same,outcome,[3],inactive
same,outcome,[4],inactive
same,outcome,"MYC, MYC (gene 4609)",inactive
same,outcome,[5],inactive
same,outcome,[6],inactive
same,outcome,[7],inactive
same,outcome,[8],inactive
O=C(O)c1cccnc1,outcome,[1],inactive
same,outcome,[2],inactive
same,outcome,[3],inactive
same,outcome,[4],inactive
same,outcome,"MYC, MYC (gene 4609)",inactive
same,outcome,[5],inactive
same,outcome,[6],inactive
same,outcome,[7],inactive
same,outcome,[8],inactive
CC(N)=O,outcome,[1],inactive
same,outcome,[2],inactive
same,outcome,[3],inactive
same,outcome,[4],inactive
same,outcome,"MYC, MYC (gene 4609)",inactive
same,outcome,[5],inactive
same,outcome,[6],inactive
same,outcome,[9],inactive
CC(C)OC(=O)C(C)(C)Oc1ccc(C(=O)c2ccc(Cl)cc2)cc1,outcome,[1],inactive
same,outcome,[2],inactive
same,outcome,[3],inactive
same,outcome,[4],inactive
same,outcome,"MYC, MYC (gene 4609)",inactive
same,AC50,[5],0.0439 µM (active)
same,outcome,[6],inactive
same,outcome,[7],inactive
same,outcome,[8],inactive
Cc1cc(SC2=C(O)C[C@@](CCc3ccc(N)cc3)(C(C)C)OC2=O)c(C(C)(C)C)cc1CO,outcome,[1],inactive
same,outcome,[2],inactive
same,outcome,[3],inactive
same,outcome,[4],inactive
same,outcome,"MYC, MYC (gene 4609)",inactive
same,outcome,[5],inactive
same,outcome,[6],inactive
same,outcome,[7],inactive
same,outcome,[8],inactive
NCCOCCOCCN,outcome,[1],inactive
same,outcome,[2],inactive
same,outcome,[3],inactive
same,outcome,[4],inactive
same,outcome,"MYC, MYC (gene 4609)",inactive
same,outcome,[5],inactive
same,outcome,[6],inactive
same,outcome,[7],inactive
same,outcome,[9],inactive
same,outcome,[8],inactive
OCC(O)CO,outcome,[1],inactive
same,outcome,[2],inactive
same,outcome,[3],inactive
same,outcome,[4],inactive
same,outcome,"MYC, MYC (gene 4609)",inactive
same,outcome,[5],inactive
same,outcome,[6],inactive
same,AC50,[7],1.06 µM (active)
same,outcome,[8],inactive
O=C(O)c1[nH]n(-c2ccc(S(=O)(=O)O)cc2)c(=O)c1N=Nc1ccc(S(=O)(=O)O)cc1,outcome,[1],inactive
same,outcome,[2],inactive
same,outcome,[3],inactive
same,outcome,[4],inactive
same,outcome,"MYC, MYC (gene 4609)",inactive
same,outcome,[5],inactive
same,outcome,[6],inactive
same,outcome,[7],inactive
same,outcome,[8],inactive
C=CCc1ccc(OC)c(OC)c1,outcome,[1],inactive
same,outcome,[2],inactive
same,outcome,[3],inactive
same,outcome,[4],inactive
same,outcome,"MYC, MYC (gene 4609)",inactive
same,outcome,[5],inactive
same,outcome,[6],inactive
same,outcome,[7],inactive
same,AC50,[8],0.0454 µM (active)
CN(C)CCCN(C)CCCN(C)C,outcome,[1],inactive
same,outcome,[2],inactive
same,outcome,[3],inactive
same,outcome,[4],inactive
same,outcome,"MYC, MYC (gene 4609)",inactive
same,outcome,[5],inactive
same,outcome,[6],inactive
same,outcome,[7],inactive
same,outcome,[8],inactive
CC(C)c1cccc(C(C)C)c1NC(=O)NS(=O)(=O)c1cc(C(C)(C)O)co1,outcome,[1],inactive
same,outcome,[2],inactive
same,outcome,[3],inactive
same,outcome,[4],inactive
same,outcome,"MYC, MYC (gene 4609)",inactive
same,outcome,[5],inactive
same,outcome,[6],inactive
same,outcome,[9],inactive
same,outcome,[8],inactive
CCCCCCCCCCCCCCOS(=O)(=O)O,outcome,[1],inactive
same,outcome,[2],inactive
same,outcome,[3],inactive
same,outcome,[4],inactive
same,outcome,"MYC, MYC (gene 4609)",inactive
same,outcome,[5],inactive
same,outcome,[6],inactive
same,outcome,[9],inactive
same,outcome,[8],inactive
COC(=O)[C@H]1[C@H]2C[C@@H]3c4[nH]c5cc(OC)ccc5c4CCN3C[C@H]2C[C@@H](OC(=O)c2cc(OC)c(OC)c(OC)c2)[C@@H]1OC,AC50,[1],49.4 µM (active)
same,outcome,[2],inactive
same,AC50,[3],55 µM (active)
same,AC50,[4],25.3 µM (active)
same,AC50,"MYC, MYC (gene 4609)",29.1 µM (active)
same,outcome,[5],inactive
same,outcome,[8],inactive
O=Cc1ccccc1C=O,outcome,[1],inactive
same,outcome,[2],inactive
same,outcome,[3],inactive
same,outcome,[4],inactive
same,outcome,"MYC, MYC (gene 4609)",inactive
same,outcome,[5],inactive
same,outcome,[6],inactive
same,outcome,[9],inactive
same,outcome,[8],inactive
Oc1ccccc1O,outcome,[1],inactive
same,outcome,[2],inactive
same,outcome,[3],inactive
same,outcome,[4],inactive
same,outcome,"MYC, MYC (gene 4609)",inactive
same,outcome,[5],inactive
same,outcome,[6],inactive
same,outcome,[8],inactive
Nc1nc(=S)c2[nH]cnc2[nH]1,AC50,[1],5.83 µM (active)
same,AC50,[2],19.1 µM (active)
same,AC50,[3],11.9 µM (active)
same,outcome,[4],inactive
same,AC50,"MYC, MYC (gene 4609)",11.4 µM (active)
same,outcome,[5],inactive
same,AC50,[6],7.2 µM (active)
same,outcome,[8],inactive
